{
  "source": "PubChem BioAssay (NCATS)",
  "note": "Results filed as inconclusive are left out. The source made the active and inactive calls. The call rests on the fitted dose curve; in most records, active means well fitted inhibition curve with a large enough effect; inconclusive means small, poorly fitted or top-dose-only effect; inactive means flat fitted curve, though single readings scatter. Where a SMILES comes first, the peptide text is derived from it. [ ]: non-standard residue; d: D form. ξ: configuration not given here. ξPhe(βξ-Me) = CC(c1ccccc1)C(N)C(=O)O; GABA = NCCCC(=O)O",
  "data": [
    {"experiment": "Primary qHTS for inhibitors of nuclear receptor binding SET domain protein 2 (NSD2) in an isogenic RCH-ACV NSD2 p.E1099K mutant (9B) (AID 1645876); further: nearly all actives have a fitted effect of over 70% in size; further: potency means the concentration at half of the fitted maximal effect; on activity change, negative = viability loss: on the % scale 0 is the no-effect control and ±100 the full control effect", "settings": "RCH-ACV NSD2 E1099K (9B) viability, CellTiter-Glo, 72 h; series mostly up to 44.9 µM; activity change, negative = viability loss: at the top concentration", "values": [
      {"molecule": "C/C=C/C=C/C(O)=C1\\C(O)=C(C)C(=O)[C@@]2(C)OC(=O)[C@@](C)(NC(=O)/C=C/C(=O)O)[C@@H]12", "activity change, negative = viability loss": "-10.5% [at 17.3 µM] (inactive)"},
      {"molecule": "CC1(C(=O)O)CCCC2(C)C3CCC4CC3(CCC12)CC4=O", "note": "(centres undefined)", "activity change, negative = viability loss": "-1.85% (inactive)"},
      {"molecule": "Cc1cc(N(C)C)ccc1-c1nc2ccc(-c3nc4ccc(N5CCN(C)CC5)cc4[nH]3)cc2[nH]1", "Potency": "0.578 µM (active)"},
      {"molecule": "[N-]=[N+]=N[C@]1(CO)O[C@@H](n2ccc(=O)[nH]c2=O)[C@@H](O)[C@@H]1O", "activity change, negative = viability loss": "0.265% (inactive)"},
      {"molecule": "COc1c2c(c(C)c3c1C(=O)OC3)OC1(C)CC(O)C34OC(OC)(CC(OC(C)=O)C3(C)C1C2)OC4(C)C", "note": "(centres undefined)", "outcome": "inactive [at 17.3 µM]"},
      {"molecule": "C[C@@H]1C[C@@H](O)[C@@]23CO[C@@H](O)[C@@H]2CCC[C@@H]3[C@@]12C[C@@H](c1ccoc1)OC2=O", "activity change, negative = viability loss": "-3.92% (inactive)"},
      {"molecule": "CC(=O)C=C=C1C(C)(C)CC(O[C@@H]2O[C@H](CO)[C@@H](O)[C@H](O)[C@H]2O)CC1(C)O", "note": "(some centres undefined)", "activity change, negative = viability loss": "-11.9% (inactive)"},
      {"molecule": "COC1C(CO)OC(n2cnc3c(=O)[nH]cnc32)C1O", "note": "(centres undefined)", "activity change, negative = viability loss": "-5.34% (inactive)"},
      {"molecule": "CC1(C)CC[C@]2(C(=O)O[C@@H]3O[C@H](CO)[C@@H](O)[C@H](O)[C@H]3O)CC[C@]3(C)C(=CCC4[C@@]5(C)CC[C@H](O[C@@H]6O[C@H](C(=O)O)[C@@H](O)[C@H](O[C@@H]7O[C@H](CO)[C@H](O)[C@H](O)[C@H]7O)[C@H]6O)C(C)(C)C5CC[C@]43C)C2C1", "note": "(some centres undefined)", "activity change, negative = viability loss": "-8.36% [at 9.23 µM] (inactive)"},
      {"molecule": "CC1OC(O[C@H]2CC[C@@]3(C)C(CC[C@]4(C)C3CC=C3C5CC(C)(C)CC[C@]5(C(=O)OC5OC(CO)C(OC6OC(COC7OCC(O)C(O)C7O)C(O)C(O)C6O)C(O)C5O)CC[C@]34C)C2(C)C)C(O)C(O)C1OC1OCC(OC2OCC(O)C(O)C2O)C(O)C1O", "note": "(some centres undefined)", "outcome": "inactive [at 9.23 µM]"},
      {"molecule": "CC1=CC(=O)[C@]2(O[C@@H]3O[C@@H](C)[C@H](O)[C@@H](O)[C@H]3OC(=O)/C=C/c3ccccc3)C=CO[C@@H](O[C@@H]3O[C@H](CO)[C@@H](O)[C@H](O)[C@H]3O)[C@H]12", "activity change, negative = viability loss": "-10.6% [at 17.3 µM] (inactive)"},
      {"molecule": "CC(C)c1ccc(CO)cc1O[C@@H]1O[C@H](CO)[C@@H](O)[C@H](O)[C@H]1O", "outcome": "inactive"},
      {"molecule": "Cc1ccc(S(=O)(=O)c2ccc([N+](=O)[O-])o2)cc1", "Potency": "0.649 µM (active)"},
      {"molecule": "C/C=C(\\C)C(=O)O[C@H]1[C@@H](O[C@]2(COC(=O)CC(C)C)O[C@H](COC(=O)C(C)CC)[C@@H](OC(C)=O)[C@@H]2O)O[C@H](COC(C)=O)[C@@H](O)[C@@H]1O", "note": "(some centres undefined)", "activity change, negative = viability loss": "-2.83% [at 17.3 µM] (inactive)"},
      {"molecule": "CC[C@H]1OC(=O)[C@H](C)[C@@H](O[C@H]2C[C@@](C)(OC)[C@@H](O)[C@H](C)O2)[C@H](C)[C@@H](O[C@@H]2O[C@H](C)C[C@H](N(C)C)[C@H]2O)[C@](C)(O)C[C@@H](C)C(=O)[C@H](C)[C@H]2OC(=O)O[C@@]21C", "outcome": "inactive"},
      {"molecule": "COc1cc(O)c2c(c1)C1=CC(O)C(O)CC1(C)OC2=O", "note": "(centres undefined)", "activity change, negative = viability loss": "-16.3% (inactive)"},
      {"molecule": "CC(C)=CCC[C@](C)(O)[C@H]1CC[C@]2(C)[C@@H]1[C@H](O)CC1[C@@]3(C)CC[C@H](O)C(C)(C)C3[C@@H](O[C@@H]3O[C@H](CO)[C@@H](O)[C@H](O)[C@H]3O[C@@H]3OC[C@@H](O)[C@H](O)[C@H]3O)C[C@]12C", "note": "(some centres undefined)", "outcome": "inactive [at 17.3 µM]"},
      {"molecule": "CO[C@H]1/C=C/[C@@](C)(O)/C=C/C(=O)O[C@H](C)[C@@H](C)CC/C=C/1C", "Potency": "14.2 µM (active)"},
      {"molecule": "C[C@@H]1O[C@@H](O[C@H]2[C@H](O[C@H]3CC[C@@]4(C)C(CC[C@]5(C)C4CC=C4[C@@H]6CC(C)(C)CC[C@]6(C(=O)O[C@@H]6OC[C@H](O)[C@H](O)[C@H]6O[C@@H]6O[C@@H](C)[C@H](O[C@@H]7O[C@H](CO)[C@@H](O)[C@H](O)[C@H]7O)[C@H](O)[C@H]6O)[C@H](O)C[C@]45C)C3(C)C)O[C@H](CO)[C@@H](O[C@@H]3OC[C@@H](O)[C@H](O)[C@H]3O)[C@@H]2O)[C@H](O)[C@H](O)[C@H]1O", "note": "(some centres undefined)", "activity change, negative = viability loss": "-6.56% [at 9.23 µM] (inactive)"},
      {"molecule": "CCCCNc1ncc2c(-c3ccc(F)cc3)nn(CC3CCC(N)CC3)c2n1", "note": "(centres undefined)", "Potency": "2.24 µM (active)"},
      {"molecule": "C[C@@H]1O[C@@H](O[C@H]2[C@H](OC(=O)[C@]34CCC(C)(C)C[C@H]3C3=CCC5[C@@]6(C)C[C@H](O)[C@H](O[C@@H]7O[C@H](CO)[C@@H](O)[C@H](O)[C@H]7O)[C@@](C)(CO)C6[C@H](O)C[C@@]5(C)[C@]3(C)CC4)OC[C@H](O)[C@@H]2O)[C@H](O)[C@H](O)[C@H]1O[C@@H]1OC[C@@H](O)[C@H](O[C@@H]2OC[C@](O)(CO)[C@H]2O)[C@H]1O", "note": "(some centres undefined)", "activity change, negative = viability loss": "-10.4% [at 9.23 µM] (inactive)"},
      {"molecule": "CC(=O)N[C@H]1[C@H](O[C@H]2CC[C@@]3(C)C(CC[C@]4(C)C3CC=C3[C@@H]5CC(C)(C)CC[C@]5(C(=O)OC5OCC(O)C(O)C5O)CC[C@]34C)C2(C)C)O[C@H](COC2OC(C)C(O)C(OC3OC(C)C(O)C(O)C3O)C2O)[C@@H](O)[C@@H]1O", "note": "(some centres undefined)", "outcome": "inactive [at 9.23 µM]"},
      {"molecule": "CC(C)(O)c1ccc2c(c1)C(O)C[C@H]1[C@](C)(C(=O)O)CCC[C@]21C", "note": "(some centres undefined)", "activity change, negative = viability loss": "3.23% (inactive)"},
      {"molecule": "CC1NC(=O)CCCNC(=O)C(Cc2c[nH]c3ccccc23)NC(=O)C(C)NC(=O)C(C(C)C)NC(=O)C(C(C)c2ccccc2)NC(=O)C(C(C)C)NC1=O", "note": "(stereo not drawn) (cyclo([GABA]AV[ξPhe(βξ-Me)]VAW); configuration not given here)", "activity change, negative = viability loss": "-26.7% [at 17.3 µM] (inactive)"},
      {"molecule": "C=C1C(=O)OC2/C=C(\\CO)CC/C=C(\\C=O)CC(OC(=O)CC(C)C)C12", "note": "(centres undefined)", "Potency": "4.01 µM (active)"},
      {"molecule": "CC(C)C(NC(=O)c1ccc2ccccc2n1)C(=O)NC(CC(=O)O)C(=O)COc1c(F)cccc1F", "note": "(centres undefined)", "activity change, negative = viability loss": "3.78% (inactive)"},
      {"molecule": "O=C(OC1C=C(CO)C2C(OC3OC(CO)C(O)C(O)C3O)OC=CC12)c1ccc(O)cc1", "note": "(centres undefined)", "outcome": "inactive [at 17.3 µM]"},
      {"molecule": "CC1(C)CC[C@]2(C(=O)O[C@@H]3O[C@H](CO)[C@@H](O)[C@H](O)[C@H]3O)CC[C@]3(C)C(=CCC4[C@@]5(C)C[C@@H](O)[C@H](O)[C@](C)(C=O)C5CC[C@]43C)[C@@H]2[C@@H]1O", "note": "(some centres undefined)", "outcome": "inactive [at 17.3 µM]"},
      {"molecule": "C/C=C/c1cc(OC)c2c(c1)[C@@H](C)[C@@H](c1ccc(O)c(OC)c1)O2", "Potency": "8.98 µM (active)"},
      {"molecule": "CC1(CCOC2OC(CO)C(O)C(O)C2O)CCC23OC2(C1)C(O)CC1C(C)(C(=O)O)CCCC13C", "note": "(centres undefined)", "activity change, negative = viability loss": "-6.3% [at 17.3 µM] (inactive)"},
      {"molecule": "CC1(C)CC2=C3C=CC4C5(C)CCC(O)C(C)(C)C5CCC4(C)C3(C)CCC2(C)C(O)C1", "note": "(centres undefined)", "activity change, negative = viability loss": "-14.4% [at 17.3 µM] (inactive)"},
      {"molecule": "COC(=O)C[C@H]1[C@]2(C)C3=C(C)[C@H](c4ccoc4)C[C@H]3O[C@@H]2[C@H](OC(C)=O)C2[C@](C)(C(=O)OC)C=CC(=O)[C@@]21C", "note": "(some centres undefined)", "activity change, negative = viability loss": "-9.58% [at 17.3 µM] (inactive)"},
      {"molecule": "C[C@@H]1O[C@@H](O[C@H]2[C@@H](OC(=O)[C@]34CCC(C)(C)CC3C3=CCC5[C@@]6(C)C[C@H](O)[C@H](O[C@@H]7O[C@H](C(=O)O)[C@@H](O)[C@H](O)[C@H]7O)[C@@](C)(C(=O)O)C6CC[C@@]5(C)[C@]3(C)CC4)OC[C@H](O)[C@@H]2O)[C@H](O)[C@H](O)[C@H]1O[C@@H]1OC[C@@H](O)[C@H](O)[C@H]1O", "note": "(some centres undefined)", "activity change, negative = viability loss": "-12% [at 9.23 µM] (inactive)"},
      {"molecule": "COc1cc(C2Oc3c(OC)cc(CCCO)cc3C2CO)ccc1O[C@H]1O[C@H](C)[C@@H](O)[C@H](O)[C@@H]1O", "note": "(some centres undefined)", "activity change, negative = viability loss": "-10.8% [at 17.3 µM] (inactive)"},
      {"molecule": "COC(=O)C[C@H]1C(C)(C)[C@H](OC(C)=O)C2CC3=C4CC(=O)O[C@@H](c5ccoc5)[C@]4(C)CCC3[C@@]1(C)C2=O", "note": "(some centres undefined)", "activity change, negative = viability loss": "-19.2% [at 17.3 µM] (inactive)"},
      {"molecule": "CC(C)c1ccc2c(c1)C(=O)CC1[C@@](C)(C(=O)O)CCC[C@]21C", "note": "(some centres undefined)", "activity change, negative = viability loss": "-13.8% (inactive)"},
      {"molecule": "COC(=O)C12CCC(C)C(C)C1C1=CCC3C4(C)CCC(OC(C)=O)C(C)(C)C4CCC3(C)C1(C)CC2", "note": "(centres undefined)", "outcome": "inactive [at 17.3 µM]"},
      {"molecule": "C/C1=C\\CCC(C)CCO[C@@H]2O[C@H](CO[C@@H]3OC[C@H](O)[C@H](O)[C@H]3OC1=O)[C@@H](O)[C@H](O)[C@H]2O", "note": "(some centres undefined)", "activity change, negative = viability loss": "-1.64% [at 17.3 µM] (inactive)"},
      {"molecule": "Cc1ccccc1C#Cc1ccc(CCC(=O)O)cc1", "activity change, negative = viability loss": "-11.4% (inactive)"}
    ]}
  ]
}
